PNC inhibitor = blocks assembly of the perinucleolar compartment; PC3M PTB-GFP, PNC prevalence imaging, 16 h; active compounds read low; activity change (PNC), negative = inhibition, % at 10 µM; hit rate 3.1% among 140,000; AID 2417;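 active means readout at or below -70, meaning at least 70% loss of cells showing the perinucleolar compartment, a nuclear body marking cancer cells; inconclusive means readout between -30 and a set limit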;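 further: plate controls were DMSO wells for no effect and camptothecin positive control wells for full effect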
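PC3M cells stably expressing PTB-GFP, 750–1000 cells/well, treated 16 h at 37 °C with compound (23 nl of library stock), in duplicate. After paraformaldehyde fixation and Hoechst stain, imaged at 20x; PNC prevalence scored by image analysis.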
IMPase cell inh = cell-permeable inhibitors of inositol monophosphatase (IMPase). P97697. CHO-M1 cells, IP1 accumulation, HTRF TR-FRET ratio. inhibition (IP1 accumulation), % at 46.1 µM. 120,000 tested, under 10 active. AID 901; active means well fitted curve in the direction sought with a large enough effect in the signal ratio, not every such curve was filed as active; inconclusive means small, poorly fitted or top-dose-only effect, or a change in a side signal; inactive means no such curve, though single readings can be large or run the other way; the % refers to the signal ratio;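 further: cells stimulated with carbachol in lithium chloride buffer; plate controls were DMSO basal wells for no effect and reference inhibitor wells for full effect; higher means more IMPase inhibition seen as more IP1 and lower FRET ratio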
Target sequence (P97697 whole entry, looked up): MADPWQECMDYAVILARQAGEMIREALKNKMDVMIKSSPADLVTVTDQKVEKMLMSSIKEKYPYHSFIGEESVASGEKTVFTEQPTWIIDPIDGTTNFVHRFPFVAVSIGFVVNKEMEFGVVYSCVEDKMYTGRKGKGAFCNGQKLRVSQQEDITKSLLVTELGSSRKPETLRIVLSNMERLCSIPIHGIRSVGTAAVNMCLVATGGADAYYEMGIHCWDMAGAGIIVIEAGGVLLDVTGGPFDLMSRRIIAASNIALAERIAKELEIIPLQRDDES
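CHO-M1 cells (CHO stably expressing M1 receptor), compound up to 46 uM final, stimulated with carbachol (50 uM as added) in buffer with 50mM LiCl, pH 7.4, 30 min at 37C. Cytosolic IP1 read by TR-FRET; AC50 from Hill fits.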
12-hLO inh = blocks human 12-lipoxygenase activity; P18054; purified 12-hLO, xylenol orange hydroperoxide absorbance; Potency, µM (doses to about 57.1 µM), without a hit: at the highest dose activity change, negative = inhibition, actives largely listed as inhibitors; hit rate 0.12% among 150,000; AID 1452; further: potency means the concentration at half of the fitted maximal effect; nearly all actives have a fitted effect of over 55% in size
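Lipoxygenase turnover measured by absorbance at 573 and 405 nm after Fe-XO development. Human 12hLO 150 nM, arachidonate 40 uM, pH 7.0 Hepes buffer with detergent; 15 min compound preincubation, 30 min reaction.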
15-hLO-2 inh = inhibitors of human 15-lipoxygenase 2 (ALOX15B) | O15296 | purified 15hLO-2, xylenol orange hydroperoxide absorbance | Potency, µM (series often up to 57.1 µM), inactives show top-dose activity change, negative = inhibition, usual class: inhibitors | hit rate 0.56% among 110,000; further: potency means the concentration at half of the fitted maximal effect; nearly all actives have a fitted effect of over 60% in size
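Screening format was qHTS against 50 nM purified 15hLO-2 in Hepes pH 7.5 with detergent. Activity follows hydroperoxide formation from 45 uM arachidonic acid, measured as 573:405 nm absorbance ratio of the ferric-xylenol orange complex.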
* marks the source's active call; other numbers are inactive results; ? = inconclusive; . = no result shown; [ ] = another dose, or the depositor's remark. The list is not random: actives were taken first. Their share in the collection is about 3%. Unless noted, the call rests on the fitted dose curve; in most records, active means well fitted curve in the direction sought with a large enough effect; inconclusive means small, poorly fitted or top-dose-only effect, or another doubt; inactive means no such curve, though single readings can be large; an effect the other way counts as inactive or inconclusive. Unless noted, on the % scale 0 is the no-effect control and ±100 the full control effect.

SMILES	PNC inhibitor	IMPase cell inh	12-hLO inh	15-hLO-2 inh
S=C(NNc1ccnc2cc(Cl)ccc12)Nc1ccccc1Cl	16	.	-16%	.
Cc1cc(-c2ccc(N=Nc3cc(S(=O)(=O)O)c4ccccc4c3N)c(C)c2)ccc1N=Nc1cc(S(=O)(=O)O)c2ccccc2c1N	.	.	?	3.2µM*
CCCCn1c(SCC(=O)N2CCOCC2)nnc1-c1ccoc1C	-100*	-6	-2%	.
CCN(C(=O)Nc1ccccc1)c1ccccc1	31	.	-2%	.
O=C(OC(c1ccccc1)c1nccc2ccccc12)c1cc([N+](=O)[O-])cc([N+](=O)[O-])c1 (configuration not stated)	?	3	3%	.
c1cncc(CNC2CCCc3ccccc32)c1 (configuration not stated)	-83*	5	5%	0%
Cc1cc(C)nc(SCc2nc(N)nc(-c3ccccc3O)n2)n1	?	18	-3%	-14%
CCOc1ccc(S(=O)(=O)NN)cc1	-25	5	-3%	-30%
NC(=O)N/N=C\c1cc(Br)ccc1O	7	.	1%	.
O=C(NC1CCCCCCC1)C1CCC(CNc2c(N3CCCC3)c(=O)c2=O)CC1 (configuration not stated)	-119*	-1	4%	.
Cc1[nH]c(C(=O)N/N=C/c2ccc(C(=O)O)cc2)c(C)c1C(=O)N/N=C/c1ccc(C(=O)O)cc1	?	?	-1%	.
O=C(CCC1COc2ccccc2O1)NCC1COc2ccccc2O1 (configuration not stated)	-100*	8	-3%	.
CC(CCc1ccccc1)NC(=O)C1CCCN(C(=O)c2cc3sccc3n2C)C1 (configuration not stated)	?	7	-7%	0%
CCN1CC2([N+](=O)[O-])CC=C(OC)C([N+](=O)[O-])(C1)C2 (configuration not stated)	2	.	-3%	.
COc1cccc(-c2nnn(CC(=O)O)n2)c1	-91*	-6	-6%	3%
CCOc1ccc(Nc2ncnc(N)n2)cc1	?	-4	0%	-4%
COc1ccc(C)cc1NC(=O)CN(c1ccccc1F)S(C)(=O)=O	-3	-5	0%	-1%
Cc1onc(-c2ccccc2)c1C(=O)Nc1nc2c(s1)CCCC2	36	-6	-13%	39%
CCSc1nc2[nH]ncc2c(=O)[nH]1	-87*	.	0%	.
O=C(NNC(=O)C1CC1c1ccccc1)Nc1ccccc1 (configuration not stated)	0	.	-5%	.
Cn1cccc1C(=O)N1CCC2(CCN(Cc3nccs3)CC2)CC1	.	.	0%	-1%
COc1ccccc1NC(=S)NCCSc1ccc(Cl)cc1	11	13	?	.
CCOC(=O)c1c(C)c(C(=O)NC(C)COC)c(C)n1C (configuration not stated)	?	-5	2%	3%
CCn1nnnc1SCC(=O)Nc1nc2ccc(OC)cc2s1	-100*	13	0%	.
O=C(COC(=O)/C=C/c1cccs1)NC(c1ccccc1)c1ccccc1	-119*	-2	5%	.
SMILES	PNC inhibitor	IMPase cell inh	12-hLO inh	15-hLO-2 inh
Cc1ccccc1/C=C/c1nc2ccccc2c(=O)n1CCc1ccccc1	9	-5	1%	.
O=C(Nc1cccc(Oc2ccc3c(c2)C(=O)NC3=O)c1)c1ccco1	-92*	3[1.84 µM]	-1%	-10%[11.4 µM]
O=C(NN=C1c2ccccc2-c2ccccc21)c1cccc(Br)c1	-3	2	1%	.
COn1c(SC(C)C)nc2ccccc2c1=O	19	1	3%	-4%
COc1cccc(-n2c(SC3CCOC3=O)nc3ccccc3c2=O)c1 (configuration not stated)	-100*	14	0%	.
CN(C)CCCNC(=O)c1ccc(Cc2nc3ccccc3[nH]2)cc1	.	.	-1%	.
Cc1cc(C)c(NC(=O)NC2CCCCC2)c(C)c1	-113*	.	3%	.
COc1ccc(NC(=O)CSc2nnc(-c3ccccc3)n2N)cc1	-100*	-10	4%	.
Cc1cccc(Nc2ncc(NC(=O)c3cccc(F)c3)c(Nc3cccc(C)c3)n2)c1	.	-3	.	.
O=C(Nc1ccccc1OC(=O)c1ccc(Cl)cc1)c1ccc(Cl)cc1	-94*	-4	0%	.
Cc1c(NC(=O)c2ccc(OC(C)C)cc2)cccc1-c1nc2ncccc2o1	.	-2	.	.
Cc1ccc(NC(=O)COC(=O)C(CC(C)C)N2C(=O)C3CC=CCC3C2=O)c(C)c1 (configuration not stated)	-87*	-2	0%	.
COC(=O)Sc1nc(N2CCOCC2)c2c(c1C#N)CC(C)(C)OC2	-116*	-21	-6%	-11%
O=C(O)CCCN1C(=O)/C(=C/c2ccc(-c3nc4ccccc4s3)o2)SC1=S	41	4	2%	16µM*
Cc1ccccc1C(=O)NCC(=O)NNC(=S)NC(=O)c1ccccc1	-83*	.	0%	.
CCc1ccccc1NC(=O)C(C#N)Cc1cccnc1 (configuration not stated)	-82*	-1	5%	.
COc1ccnc(CSC(N)=Nc2ccccc2C(F)(F)F)c1	10	.	2%	.
COc1ccc2ccccc2c1/C=N/O	-108*	3	2%	1%
O=C(Nc1ccccc1)c1ccc(NCc2ccco2)c(S(=O)(=O)N2CCOCC2)c1	-88*	12[1.84 µM]	4%	-1%[11.4 µM]
CC(=O)c1cc(C#N)c(Oc2cc(C)cc(C)c2)nc1C	-114*	1	-5%	3%
c1ccc(-c2ccccc2OCCCCN2CCCCC2)cc1	2	-5	2%	.
CC(C)OC(=O)/C(=C/c1cccnc1)NC(=O)c1ccccc1	-92*	-7	-1%	.
Cc1cc(C)n(-c2nnc3n2N=C(c2c[nH]c4ccccc24)CS3)n1	-12	7	-6%	-2%[2.29 µM]
CCOC(=O)Cn1nnc(-c2cccc(OC)c2)n1	?	3	2%	10%
CCCC[C@@H]1C[C@H]1C(NC(=O)c1cccs1)c1ccc(-c2ccccc2)cc1 (some centres not stated)	.	.	-2%	-7%
COc1ccc2nc(S(=O)Cc3ncc(C)c(OC)c3C)[nH]c2c1 (configuration not stated)	-17	1[20.6 µM]	-12%	?
